Hits are enriched below; roughly 21% of the tested compounds scored in any of these assays.
Pf growth 48h: P. falciparum growth inhibition at 48 hours (one generation). P. falciparum luciferase growth in erythrocytes, 48 h. Potency, µM (titrated, usually from 28.7 µM), without a hit: at the top dose activity change, negative = inhibition, usual class: inhibitors. 310,000 tested, 5.9% active; note: potency is the fitted concentration of half-maximal effect; % is set by controls: 0 for no effect and ±100 for the full control effect
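Here the parasites carry a stable luciferase gene and grow inside erythrocytes in Albumax-based RPMI medium with compound for one erythrocytic cycle. Activity is scored as loss of luminescent signal.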
CHX counter: affects cycloheximide protein synthesis inhibition readout, counter-screen. 300,000 tested, 12% active. max response, %. cell reporter, cycloheximide protein synthesis inhibition counterscreen. AID 2314; in the data active = max response mostly above about 13%, no sharp cut-off; inactive = mostly below about 14%; note: read at 38.3 µM for the half of the compounds with a filed dose; 0% is about no effect
Shiga toxin inh: blocks Shiga toxin action in Vero cells; Vero cells, Shiga toxin protein synthesis inhibition reporter; inhibition, % at 38.7 µM; AID 2315; 290,000 tested, 9.2% active; in the data active = inhibition mostly above about 28%, no sharp cut-off; inactive = mostly below about 43%; note: 0% is about no effect
Pf growth 96h: inhibits malaria parasite growth, 96 h | P. falciparum luciferase reporter growth, 96 h | Potency, µM (titrated, usually from 28.7 µM), for inactives: top-dose activity change, negative = inhibition, hits mostly inhibitors | 320,000 tested, 6.9% active | AID 504834; note: potency is the fitted concentration of half-maximal effect; % is set by controls: 0 for no effect and ±100 for the full control effect
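Plates of compound plus infected erythrocytes (2% hematocrit, 0.05% parasitemia final) incubate 96 hours, 37 C, 5% CO2. Detection reagent added; reduced luminescence from the parasites' luciferase reporter flags inhibition.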
* = called active by the depositor; i = inactive; ? = inconclusive; / = no result given; + = active, no number; [ ] = dose if it differs, or a comment. Unless noted, calls come from the whole dose curve; as a rule, active = well fitted inhibition curve with a large enough effect; inconclusive = small, poorly fitted or top-dose-only effect, or another doubt; inactive = no such curve, though single readings can be large or run the other way.

SMILES | Pf growth 48h | CHX counter | Shiga toxin inh | Pf growth 96h
COc1ccc(NC(=O)c2cc(S(=O)(=O)NCC3COc4ccccc4O3)ccc2F)cc1 (stereo not given) | -17% | -2 | -4 | 44%
CN1C(C(=O)NCc2ccc(OC(F)(F)F)cc2)CC2Cn3c(nc4cc(Cl)c(Cl)cc43)C21 (stereo not given) | ? | -9 | -9 | ?
Cc1ccccc1Nc1nc(N)nc(CSc2ccc(F)cc2)n1 | i | 48* | 112* | 299%
COCCn1c(SCc2nc(N)nc(Nc3ccccc3C)n2)nc2ccccc2c1=O | 6% | -2 | -10 | ?
COc1cc(-c2nc(CN(C)Cc3nnc(C)o3)c(C)o2)ccc1F | 8% | 1 | -7 | ?
CCOc1ccc(-c2nc(S(=O)(=O)c3ccccc3)c(NCc3cccnc3)o2)cc1 | 13µM* | -4 | -6 | /
O=C(CCCSc1ccc(Cl)cc1)Nc1cc(S(=O)(=O)N2CCOCC2)ccc1O | ? | / | / | 8.3µM*
CC1CN(C(=S)SCC(=O)c2ccc([N+](=O)[O-])cc2)CC(C)O1 (stereo not given) | ? | -3 | 14 | 48%
COc1ccc(CN(C(=O)c2cc3ccccc3oc2=O)C2CCS(=O)(=O)C2)cc1 (stereo not given) | -11% | 32* | 62* | 17%
CCSc1nnc(NC(=O)COc2ccccc2[N+](=O)[O-])s1 | 121% | 62* | 185* | 169%
O=C(CCCC(=O)NCc1ccc(F)cc1)NCc1ccc(F)cc1 | 10% | -2 | -18 | 31%
O=C(CNC(=O)c1cncc(Br)c1)Nc1ccc(F)c(F)c1F | 28% | -9 | -5 | 31%
O=C(CSC(=S)N1CCSCC1)c1ccc(Cl)cc1 | 398% | 39* | 82* | 8%
CNC(=O)c1sc(-c2ccc(Cl)cc2)nc1C | 114% | 53* | 112* | 159%
COc1ccc(C)cc1NC(=O)C1CCCN1S(=O)(=O)c1ccccc1F (stereo not given) | ? | / | / | 0%
O=C(CNS(=O)(=O)c1ccc2ccccc2c1)OCc1csc(-c2ccccc2)n1 | -6% | 20* | 19 | ?
COc1ccc(Nc2nc(N)nc(CSc3nccc(C)n3)n2)cc1 | 16% | 16* | 76* | 5.2µM*
CC(C)=CC(=O)Oc1ccc(C(=O)N(C)c2ccccc2I)cc1 | / | -2 | 18 | /
CC(C)NC(=O)c1[nH]nc2c1CCc1ccccc1-2 | 4% | 42* | 110* | -29%
COc1ccccc1CCNC(=O)C(=O)Nc1cc2c3c(c1)C(C)C(=O)N3CCC2 (stereo not given) | 13µM* | / | / | ?
CC(=O)N1CCOc2ccc(S(=O)(=O)NCCc3cccc(C)c3)cc21 | 21% | 16 | 17 | 10µM*
O=C1CCC(=O)N1CCSC(=S)N1CCSCC1 | 37% | 14* | 60* | 65%
CC(=O)Nc1ccc(NC(=O)c2nc(-c3ccccc3)oc2C)cc1 | 22% | 4 | 26 | 46%
Cc1ccc(NC(=S)NC2CCCC2)cc1C | 37% | 49* | + | 17%
O=C(Nc1oc2ccc(Cl)cc2c(=O)c1-c1ccc(F)cc1)c1ccco1 | 19% | 10 | 13 | 12%
SMILES | Pf growth 48h | CHX counter | Shiga toxin inh | Pf growth 96h
Cc1ccc(NC(=S)NC(=O)C2CCC2)cc1C | -2% | 53* | 101* | -8%
OC(COc1ccc(Cl)cc1)CN1C2=NCCCN2c2ccccc21 (stereo not given) | 5.2µM* | -7 | -17 | ?
CCN1CCN(CCCOc2ccccc2-c2ccccc2)CC1 | ? | 10 | 3 | -6%
Oc1ccc(C(c2nnnn2C2CCCCC2)N2CCOCC2)cc1 (stereo not given) | -5% | 2 | -6 | ?
O=C1CC(C(=O)O)S/C(=N\N=C\c2ccc(Br)cc2)N1 (stereo not given) | 5% | -3 | -5 | 12%
Cc1cccc(C)c1NC(=O)CN(C)C(=O)c1ccccc1Sc1ccccc1C#N | 9.3µM* | / | / | ?
COc1ccc(OC)c(/C=N/NC(=O)c2[nH]nc3c2CCc2ccccc2-3)c1 | 11% | 5 | -11 | 9%
COc1ccc(CCNc2cc(N3CCN(C(=O)c4ccc(C)cc4)CC3)ccc2[N+](=O)[O-])cc1OC | ? | 2 | -9 | ?
COc1cc(-n2nnnc2SCC(=O)N2CCN(c3ccc(F)cc3)CC2)c(OC)cc1Cl | 15µM* | 0 | -6 | /
CS(=O)(=O)c1ccc([C@H](O)[C@H](CO)NC(=O)C(Cl)Cl)cc1 | -18%[12.8 µM] | / | / | ?
O=C(c1ccccc1)N1CCN(c2ccc([N+](=O)[O-])c(NCc3cccnc3)c2)CC1 | 9.3µM* | -7 | -9 | ?
O=C(CSc1nnc(NC(=O)c2ccco2)s1)NCc1ccc2c(c1)OCO2 | 17% | -3 | -3 | 26%
COc1ccc(CNc2nc(SCC(=O)NCc3ccco3)nc3ccccc23)cc1 | 9.3µM* | 4 | 18 | -17%
CC(=O)c1sc(-c2ccc(Cl)cc2)nc1C | 41% | 26* | 53* | 111%
Cc1ccc(OCC(=O)Nc2ccc3oc(=O)ccc3c2)c(C)c1 | 0% | 0 | -6 | ?
COc1ccc(NCC(O)Cn2c(C)c(C)c3ccccc32)cc1 (stereo not given) | ? | 2 | -8 | 7.4µM*
Cc1sc2ncnc(N3CCCCC3C)c2c1C (stereo not given) | 8% | -1 | -5 | -11%
COc1ccc(CCNS(=O)(=O)c2cc3c4c(c2)C(C)C(=O)N4CCC3)cc1OC (stereo not given) | 0% | -3 | -2 | ?
COc1cc(C2N(c3ccccc3)CCN2c2ccccc2)cc(OC)c1OC | 10% | 13* | 61 | 0%
CC1C(=O)N2CCCc3cc(S(=O)(=O)NCCc4ccccc4)cc1c32 (stereo not given) | -1% | -2 | -7 | 2.1µM*
CNC(=O)c1sc(-c2ccccc2)nc1C | 81% | 39* | 132* | /
CCN(CC)c1ccc(C(=O)OCC(=O)Nc2ccc3[nH]c(=O)[nH]c3c2)cc1 | 2% | 0 | -14 | 23%
Cc1nc(CS(=O)c2ccccc2)cc(N2CCOCC2)n1 (stereo not given) | ? | -4 | -15 | 8.3µM*
COc1cccc2c1O/C(=N\O)C(C(=O)Nc1ccc(C)cc1)C2 (stereo not given) | 14% | 13* | 22 | -18%
CCOc1ccc(NC(=O)CN(C)C(=O)c2ccc(-c3ccc(C(C)=O)cc3)o2)cc1OCC | 2% | / | / | 34%
SMILES | Pf growth 48h | CHX counter | Shiga toxin inh | Pf growth 96h
CCC(CC)C(=O)Nc1cc(Cl)ccc1C | -19% | -5 | 18 | -4%
CN(CC(=O)Nc1ccc(Cl)c(C(F)(F)F)c1)C(=O)CCCNC(=O)c1ccc(Cl)cc1 | 48% | / | / | 43%
CC(=O)OCc1nc2ccccc2s1 | 133% | 29* | 92* | 362%
Cc1ccc(/C=C/C(=O)c2ccccc(=O)c2O)c(C)c1 | ? | 20 | 30* | 9.3µM*
CCOc1ccc(C(=O)NCC(c2ccco2)N2CCOCC2)cc1 (stereo not given) | -24% | / | / | 21%
CCOP(=O)(OCC)c1nc(-c2ccc(C)cc2)oc1NCc1ccccc1 | ? | -4 | 24 | 19%
COc1ccc(CCNC(=O)Cn2c(=O)n(-c3ccc(C)c(F)c3)c(=O)c3sccc32)cc1OC | -2% | 9 | 6 | 37%
Cc1cccc(C(=O)NCCC(=O)NCc2ccccc2Cl)c1 | -6% | / | / | -2%
Clc1ccc(CON/C=N/c2ncnc3sccc23)c(Cl)c1 | 5% | -4 | 25 | 0%
O=C(CSc1nnc(NC(=O)c2cccc(F)c2)s1)NCc1ccco1 | 6% | 4 | 20 | 44%

Screening data: PubChem BioAssay, National Center for Advancing Translational Sciences (NCATS)
